# Inconclusive results are not listed. A number with no mark means an inactive call. Calls come from the whole dose curve; as a rule, active = well fitted cell-killing curve with a large enough effect; inconclusive = small, poorly fitted or top-dose-only effect; inactive = flat fitted curve, though single readings scatter.
# Assay: qHTS of pediatric cancer cell lines to identify multiple opportunities for drug repurposing: Primary screen for U-2 OS cells (AID 1347096);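 note: plate controls were DMSO wells for no effect and bortezomib positive control wells for full effect; nearly all actives have a fitted effect of over 50% in size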
# Conditions: U-2 OS viability, CellTiter-Glo luminescence, 48 h; series mostly up to 46 µM; activity change, negative = cytotoxic: at the top concentration
# In short: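 Cells (500-1,000/well) in growth media were settled 5 h at 37 degrees C, then given compounds for 48 h. Viability was read as CellTiter-Glo luminescence. Primary runs used MIPE at 11 points (0.78 nM-46 µM) and NPC at 8 points (0.59 nM-46 µM); follow-ups used 11 points.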
row,Structure (SMILES),"activity change, negative = cytotoxic"
1,CN(C)CCN1C(=O)c2ccccc2N(C)c2ccccc21,-1.65%
2,NCCNc1cccc2ccccc12,-0.142%
3,CCCCCCCC/C=C\CCCCCCCCN,5.69%
4,COc1ccc2c(c1)c1c3n2CCN(C)C3=NCC1,10.1%
5,Cc1c(-c2ccccc2)oc2c(C(=O)OCCN3CCCCC3)cccc2c1=O,-2.54%
6,CC[N+](C)(CC)CCOC(=O)C(O)(c1ccccc1)C1CCCCC1 (stereo unspecified),12.8%
7,CC(=O)N[C@@H](CCC(=O)O)C(=O)O,5.79%
8,Cc1cc(NS(=O)(=O)c2ccc(N)cc2)nc(C)n1,1.55%
9,O=C(O)C1(C(=O)O)CCC1.[NH2-].[NH2-].[Pt+2],5.7%
10,CC1(COc2ccc(CC3SC(=O)NC3=O)cc2)CCCCC1 (stereo unspecified),5.78%
11,Cc1ccc(S(=O)(=O)NC(=O)NC2CCCC2)cc1,3.96%
12,CCOc1cc(OCC)c(C(=O)CCC(=O)O)cc1OCC,5.18%
13,COc1ccc(/C=N/NC(=O)c2ccncc2)cc1OC,-1.42%
14,N=C(N)N1CCc2ccccc2C1,-4.95% [at 4.84 µM]
15,Cc1cc(C)cc(OCC2CNC(=O)O2)c1 (stereo unspecified),-3.18%
16,CC(C)(C)NC[C@H](O)COc1cccc2c1CCCC2=O,-4.42%
17,O=C(Nc1cccc(C2=NCCN2)c1)Nc1cccc(C2=NCCN2)c1,-1.34% [at 16.1 µM]
18,CCCCCCCCCCCCCCCCO,6.67%

row,Structure (SMILES),"activity change, negative = cytotoxic"
1,CCOC(=O)Nc1ccc2c(c1)N(C(=O)CCN1CCOCC1)c1ccccc1S2,-14.7%
2,NS(=O)(=O)c1cc(C(=O)O)cc(N2CCCC2)c1Oc1ccccc1,-1.02%
3,CC(CNC1CCCCC1)OC(=O)c1ccccc1 (stereo unspecified),-9.1%
4,CCCCN1C[C@H](O)[C@@H](O)[C@H](O)[C@H]1CO,-2.09%
5,Cc1cccc(C)c1NC(=O)CN1CCCCCC1,9.79%
6,CCC(Cc1c(I)cc(I)c(N)c1I)C(=O)O (stereo unspecified),7.59%
7,CC(C)CCCC(C)N (stereo unspecified),5.22%
8,O=C(Nc1ccc([N+](=O)[O-])cc1)Nc1ccc([N+](=O)[O-])cc1,4.07%
9,C#C[C@]1(O)CC[C@H]2[C@@H]3CCC4=CC(=O)CC[C@@H]4[C@H]3CC[C@@]21CC,-7.42%
10,Cc1cccc(C)c1NC(=O)c1ccccc1C(=O)O,14.3%
11,CCN(CC)CCOC(=O)C1(c2ccccc2)CCCC1,11.4%
12,CC1(C)OC[C@@H]2O[C@@]3(C(=O)O)OC(C)(C)O[C@H]3[C@@H]2O1,13.2%
13,CCCCCCCCCCCCCCCC(=O)O,12.7%
14,CN1CCN(c2c(F)cc3c(=O)c(C(=O)O)cn4c3c2SCC4)CC1,-1.24%
15,OC[C@H]1O[C@@H](Oc2ccc(O)cc2)[C@H](O)[C@@H](O)[C@@H]1O,4.92%
16,CC(=O)Nc1ccc(CC(=O)O)cc1,-0.675%
17,Oc1ccccc1C=NCc1ccccc1,14.2%
18,CC1CCc2c(N3CCC(O)CC3)c(F)cc3c(=O)c(C(=O)O)cn1c23 (stereo unspecified),-4.4%

# From PubChem BioAssay (NCATS)
